Laboratory results from PubChem BioAssay (NCI).
“And” between values parts separate entries of the source, which are not always exact repeats. Equal entries are not always repeated. The panel holds about 83,000 compounds, 20% with a hit somewhere; the sample as a whole holds those more often.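 Negative percent growth values reflect cell death: -40 means 40% of the cells present at the start died, and -100 means all died.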 Unmarked numbers belong to inactive results. The source made the active and inactive calls. The calls were made as follows: active = growth percent below 10; inactive = the rest.

Test system: UACC-62 melanoma
Assay: NCI-60 one-dose screen, 48 h (100 = growth as untreated, 0 = no growth, -100 = all killed)
Details: 100 µM

| SMILES | growth |
| --- | --- |
| COc1cccc2c1cc([N+](=O)[O-])c1c(C(=O)O)cc3c(c12)OCO3 | -19.4% (active) and 0.694% (active) |
| S=C(SSC(=S)N1CCCCC1)N1CCCCC1 | 2.29% (active) |
| CC1CCC2(NC1)OC1CC3C4CCC5CC(OC6OC(CO)C(OC7OC(CO)C(O)C(OC8OCC(O)C(O)C8O)C7OC7OC(CO)C(O)C(O)C7O)C(O)C6O)CCC5(C)C4CCC3(C)C1C2C (stereo not drawn) | -77.3% (active) and -86.4% (active) |

Test system: LOX IMVI melanoma
Assay: as above
Details: 10 µM unless noted

| SMILES | growth |
| --- | --- |
| CC[C@@]1(O)C[C@H](OC2CC(N(C)C)C(O)C(C)O2)c2c(O)c3c(c(O)c2[C@H]1OC1CC(N(C)C)C(O)C(C)O1)C(=O)c1cccc(O)c1C3=O (stereo partly drawn) | -36.2% (active) |
| COC1CC(CC2CCC(C)C(C(C)C(=O)O)O2)OC2(OC(C)(C3CCC(C)(C4OC(C5OC(O)(CO)C(C)CC5C)CC4C)O3)CC2C)C1C (stereo not drawn) | 11.3% |
| CCC(=O)OC1CCn2c1nc1c2C(=O)C(C)=C(N2CC2)C1=O (stereo not drawn) | -75.7% (active) |
| CO[C@H](/C(C)=C/C=C/C(C)=C/c1coc(C)n1)[C@H](C)[C@H]1C[C@@H](O)[C@@]2(C)O[C@H]2/C=C/[C@@H](C)[C@@H]2C[C@@H](CC(=O)O2)C[C@H]2O[C@@H]2C(=O)O1 | 13.1% |
| CC1=C(CO)C2=C(C)C3(CC3)[C@@](C)(O)C(=O)C2=C1 | 22.8% |
| COC1=C(C)C(=O)C2=C(C1=O)C(CO)N1C(C#N)C3CC4C(C1C2N1CCOC41)N3C (stereo not drawn) | -21.2% (active) |
| CC[n+]1c(-c2ccccc2)c2cc(N)ccc2c2ccc(N)cc21 | 13.5% |
| CN1CCN(c2ccc([N+](=O)[O-])c3no[n+]([O-])c23)CC1 | -46.2% (active) |
| COc1cccc2c1cc([N+](=O)[O-])c1c(C(=O)O)cc3c(c12)OCO3 | 70.4% and 99.2% |
| CCOC(=O)C(NC(=O)C(Cc1ccc(N(CCCl)CCCl)cc1)NC(C)=O)C(C)C (stereo not drawn) | 66.1% |
| C[C@]12CC[C@H](O)CC1=CC[C@@H]1[C@@H]2CC[C@]2(C)C(=O)CC[C@@H]12 | 102% |
| NCCc1ccc(OCc2ccccc2)c(OCc2ccccc2)c1 | 63.2% |
| Oc1cccc2cccnc12 | 71.9% and 99.1% and 107% |
| COc1ccccc1/C=C(/C)[N+](=O)[O-] | 22.2% and 92.2% |
| CC1=C2C(=O)[C@H]3[C@@H](CC=C4C[C@@H](O)CC[C@@]43C)[C@@H]2CC[C@]12O[C@@H]1C[C@H](C)CN[C@H]1[C@H]2C | 96.4% |
| Cc1cc(N=Nc2ccccc2C)ccc1N | 71.5% |
| COc1ccc(OC)c(/C=C/[N+](=O)[O-])c1 | -48.5% (active) |
| CC[C@](O)(C(=O)O)c1cc2n(c(=O)c1CO)Cc1cc3ccccc3nc1-2 | -40.9% (active) |
| Cc1c(N)nc([C@H](CC(N)=O)NC[C@H](N)C(N)=O)nc1C(=O)N[C@H](C(=O)N[C@H](C)[C@@H](O)[C@H](C)C(=O)N[C@H](C(=O)NCCc1nc(-c2nc(C(=O)NCCC[S+](C)C)cs2)cs1)[C@@H](C)O)C(OC1OC(CO)C(O)C(O)C1OC1OC(CO)C(O)C(OC(N)=O)C1O)c1cnc[nH]1 (stereo partly drawn) | 14.3% [2.5 µM] |
| CC[C@@]1(O)C(=O)OCc2c1cc1n(c2=O)Cc2cc3ccccc3nc2-1 | -62.4% (active) |
| Oc1cc[c]([Hg][Cl])cc1 | 71.3% |
| CCC1(O)CC(OC2CC(N(C)C)C(OC3CC4OC5CC(=O)C(C)OC5OC4C(C)O3)C(C)O2)c2c(cc3c(c2O)C(=O)c2c(O)ccc(O)c2C3=O)C1C(=O)OC (stereo not drawn) | -22.7% (active) |
| Cc1ccc(C(=O)OC(C(=O)O)C(OC(=O)c2ccc(C)cc2)C(=O)O)cc1 (stereo not drawn) (tested in a mixture with another compound) | 56.2% |
| CCCCCCCCCCCC1CCCC(C)N1 (stereo not drawn) | 52.3% |
| CC(=O)O[C@H]1C[C@@H]2OC3C=C(C)CCC3(C)[C@@]1(C)[C@@]21CO1 (stereo partly drawn) | -58.9% (active) and -21.5% (active) |
| CC[C@@]1(O)C[C@H](OC2CC(N(C)C)C(OC3CC(O)C(OC4CCC(=O)C(C)O4)C(C)O3)C(C)O2)c2c(cc3c(c2O)C(=O)c2c(O)ccc(O)c2C3=O)[C@H]1C(=O)OC (stereo partly drawn) | -68.8% (active) |
| C[C@H]1CCC/C=C/[C@@H]2C[C@H](O)C[C@H]2[C@H](O)/C=C/C(=O)O1 | -69.4% (active) |

Test system: SK-MEL-2 melanoma
Assay: as above
Details: 10 µM unless noted

| SMILES | growth |
| --- | --- |
| CC[C@@]1(O)C[C@H](OC2CC(N(C)C)C(O)C(C)O2)c2c(O)c3c(c(O)c2[C@H]1OC1CC(N(C)C)C(O)C(C)O1)C(=O)c1cccc(O)c1C3=O (stereo partly drawn) | -54.5% (active) |
| COC1CC(CC2CCC(C)C(C(C)C(=O)O)O2)OC2(OC(C)(C3CCC(C)(C4OC(C5OC(O)(CO)C(C)CC5C)CC4C)O3)CC2C)C1C (stereo not drawn) | -61.3% (active) |
| CCC(=O)OC1CCn2c1nc1c2C(=O)C(C)=C(N2CC2)C1=O (stereo not drawn) | -43.9% (active) |
| CO[C@H](/C(C)=C/C=C/C(C)=C/c1coc(C)n1)[C@H](C)[C@H]1C[C@@H](O)[C@@]2(C)O[C@H]2/C=C/[C@@H](C)[C@@H]2C[C@@H](CC(=O)O2)C[C@H]2O[C@@H]2C(=O)O1 | 51.4% |
| CC1=C(CO)C2=C(C)C3(CC3)[C@@](C)(O)C(=O)C2=C1 | -46.8% (active) |
| COC1=C(C)C(=O)C2=C(C1=O)C(CO)N1C(C#N)C3CC4C(C1C2N1CCOC41)N3C (stereo not drawn) | -58.4% (active) |
| CC[n+]1c(-c2ccccc2)c2cc(N)ccc2c2ccc(N)cc21 | -60.1% (active) |
| CN1CCN(c2ccc([N+](=O)[O-])c3no[n+]([O-])c23)CC1 | -80.5% (active) |
| COc1cccc2c1cc([N+](=O)[O-])c1c(C(=O)O)cc3c(c12)OCO3 | 94.4% and 104% |
| CCOC(=O)C(NC(=O)C(Cc1ccc(N(CCCl)CCCl)cc1)NC(C)=O)C(C)C (stereo not drawn) | 92.7% |
| C[C@]12CC[C@H](O)CC1=CC[C@@H]1[C@@H]2CC[C@]2(C)C(=O)CC[C@@H]12 | 95.3% |
| NCCc1ccc(OCc2ccccc2)c(OCc2ccccc2)c1 | 87.4% |
| Oc1cccc2cccnc12 | 99% and 102% and 101% |
| COc1ccccc1/C=C(/C)[N+](=O)[O-] | 94.8% and 85.9% |
| CC1=C2C(=O)[C@H]3[C@@H](CC=C4C[C@@H](O)CC[C@@]43C)[C@@H]2CC[C@]12O[C@@H]1C[C@H](C)CN[C@H]1[C@H]2C | 2.09% (active) |
| Cc1cc(N=Nc2ccccc2C)ccc1N | 127% |
| COc1ccc(OC)c(/C=C/[N+](=O)[O-])c1 | 1.51% (active) |
| CC[C@](O)(C(=O)O)c1cc2n(c(=O)c1CO)Cc1cc3ccccc3nc1-2 | -20.9% (active) |
| Cc1c(N)nc([C@H](CC(N)=O)NC[C@H](N)C(N)=O)nc1C(=O)N[C@H](C(=O)N[C@H](C)[C@@H](O)[C@H](C)C(=O)N[C@H](C(=O)NCCc1nc(-c2nc(C(=O)NCCC[S+](C)C)cs2)cs1)[C@@H](C)O)C(OC1OC(CO)C(O)C(O)C1OC1OC(CO)C(O)C(OC(N)=O)C1O)c1cnc[nH]1 (stereo partly drawn) | 125% [2.5 µM] |
| CC[C@@]1(O)C(=O)OCc2c1cc1n(c2=O)Cc2cc3ccccc3nc2-1 | -20.7% (active) |
| Oc1cc[c]([Hg][Cl])cc1 | 70.2% |
| CCC1(O)CC(OC2CC(N(C)C)C(OC3CC4OC5CC(=O)C(C)OC5OC4C(C)O3)C(C)O2)c2c(cc3c(c2O)C(=O)c2c(O)ccc(O)c2C3=O)C1C(=O)OC (stereo not drawn) | -54.8% (active) |
| O=C1c2ccccc2C(=O)C(Cl)C1Cl (stereo not drawn) | 111% |
| Cc1ccc(C(=O)OC(C(=O)O)C(OC(=O)c2ccc(C)cc2)C(=O)O)cc1 (stereo not drawn) (tested in a mixture with another compound) | 77.1% |
| CCCCCCCCCCCC1CCCC(C)N1 (stereo not drawn) | -7.27% (active) |
| CC(=O)O[C@H]1C[C@@H]2OC3C=C(C)CCC3(C)[C@@]1(C)[C@@]21CO1 (stereo partly drawn) | -72.2% (active) and -53.9% (active) |
| CC[C@@]1(O)C[C@H](OC2CC(N(C)C)C(OC3CC(O)C(OC4CCC(=O)C(C)O4)C(C)O3)C(C)O2)c2c(cc3c(c2O)C(=O)c2c(O)ccc(O)c2C3=O)[C@H]1C(=O)OC (stereo partly drawn) | -40.2% (active) |
| C[C@H]1CCC/C=C/[C@@H]2C[C@H](O)C[C@H]2[C@H](O)/C=C/C(=O)O1 | -21.5% (active) |
